# HT1080 IDH1KD tx – kills HT-1080 cells with IDH1 knockdown | HT-1080 IDH1 knockdown viability, ATP luminescence, 48 h | Potency, µM (highest dose often 46.1 µM), without a hit: at the top dose activity, negative = toxicity, hits mostly cytotoxic | actives 2% (n = 360,000);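 note: potency is the fitted concentration of half-maximal effect; 0% = DMSO wells and -100% = cell-free medium wells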
#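 HT-1080-IDH1KD cells (IDH1 knocked down), 750/well in RPMI with 5% FBS, treated with compound 48 h at 37 degrees C. Viability by CellTiter-Glo luminescence, normalised to DMSO and no-cell wells; concentration-response curves classed.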
# HT1080NT lethal – kills 2HG-producing HT-1080-NT fibrosarcoma cells; Potency, µM (series often up to 46.1 µM), inactives show at the top dose activity, negative = less viability, usual class: cytotoxic; AID 686970; HT-1080-NT fibrosarcoma viability, CellTiter-Glo ATP luminescence, 48 h; actives 1.6% (n = 360,000);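 note: NT is the 2HG producing partner of a matched IDH1 knockdown line; potency is the fitted concentration of half-maximal effect; 0% = DMSO-treated cells and -100% = media-only wells without cells; nearly all actives have a fitted effect of over 55% in size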
#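 HT-1080-NT fibrosarcoma cells (2HG-overproducing), 750 cells/well in RPMI with 5% FBS, dosed after 2 h and incubated 48 h at 37C. CellTiter-Glo luminescence normalized to DMSO and no-cell wells; concentration-response curves fitted and classed.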
# DT40 TDP1 CPT – DT40-hTDP1 cell growth loss with CPT; chicken DT40 Tdp1-/-;hTDP1 cells + 20 nM CPT, ATP luminescence, 48 h; Potency, µM (highest dose often 46.2 µM), for inactives: top-dose activity change, negative = growth inhibition, usual class: inhibitors; actives 12% (n = 420,000); AID 686979; note: potency is the fitted concentration of half-maximal effect; nearly all actives have a fitted effect of over 55% in size
#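 Chicken DT40 Tdp1-/- cells stably complemented with human TDP1 were seeded at 400 cells/well in medium containing 20 nM camptothecin, exposed to pin-transferred compounds, and grown at 37 °C for at least 48 hr. Viability was read as ATP luminescence.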
# TDP1 cell noCPT – qHTS for Inhibitors of human tyrosyl-DNA phosphodiesterase 1 (TDP1): qHTS in cells in absence of CPT | actives 15% (n = 420,000) | DT40 Tdp1-/- hTDP1 cells, no CPT, ATP luminescence, 48 h | AID 686978, 2013 | Potency, µM (series often up to 46.2 µM), for inactives: at the highest dose activity change, negative = growth inhibition, most hits filed as inhibitors; note: potency is the fitted concentration of half-maximal effect; nearly all actives have a fitted effect of over 55% in size
#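 Camptothecin absent (DMSO only). Human TDP1-complemented DT40 knockout cells, 400 cells/well, 37 °C for minimum 48 hr; ATP measured via CellTiter-Glo, 30 min dark incubation, luminescence.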
# IL-1B inflam inh – blocks inflammasome-driven IL-1 beta release | AID 743279 | activity change, % at 57.5 µM | THP-1 LPS/ATP IL-1B secretion, AlphaLISA, 16 h; stronger effect = lower value | actives 4.7% (n = 360,000); in the data active = activity change below about -50%; inconclusive = mostly about -30% to -49%
#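 Secreted IL-1B measured by AlphaLISA bead assay after 16 h compound exposure of THP-1 cells; compounds (final up to 57.5 uM) added 1 h before LPS (250 ng/mL) and ATP (1.25 mM) stimulation; lower signal means less secretion.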
# * marks the source's active call; other numbers are inactive results; i = inactive; ? = inconclusive; / = no result shown. Most compounds without a hit are left out; they make up all but 19% or so of the library. Unless noted, calls come from the whole dose curve; as a rule, active = well fitted curve in the direction sought with a large enough effect; inconclusive = small, poorly fitted or top-dose-only effect, or another doubt; inactive = no such curve, though single readings can be large; an effect the other way counts as inactive or inconclusive. Unless noted, % is set by controls: 0 for no effect and ±100 for the full control effect.
SMILES,HT1080 IDH1KD tx,HT1080NT lethal,DT40 TDP1 CPT,TDP1 cell noCPT,IL-1B inflam inh
COc1ccc(CCN(C)CC(=O)Nc2cc(C)nc3ccccc23)cc1OC,-10.1%,14.6%,?,?,29.8
COc1ccc(CCCNC(=O)C2(C)Cc3c(-c4ccc5c(c4)OCO5)ccnc3O2)cc1 (stereo not given),?,?,5.17µM*,5.8µM*,0.0
CCn1c(=NC(=O)c2ccc3c(c2)OCCO3)sc2c(C)ccc(OC)c21,/,/,?,23.1µM*,/
O=C(N/N=C/c1ccccc1O)C1CC(=O)N(c2ccc(F)cc2)C1 (stereo not given),?,?,3.26µM*,5.8µM*,88.9
CC(NCC(O)COC1CCC(C(C)(C)C)CC1)c1ccccc1 (stereo not given),-6.7%,-22.3%,?,20.6µM*,-67.2*
Cc1nc2cc(C(F)(F)F)ccc2n1C1CCN(CC(=O)NC(C)(C)C)CC1,2.1%,5.7%,18.4µM*,?,-3.6
CCN(CC)CCn1c(NCc2ccc3c(c2)OCO3)nc2ccccc21,-7.6%,-13.5%,13µM*,16.4µM*,-15.7
COc1ccc(C(=O)Cn2nnc(-c3ccccc3NC(=O)C3CC3)n2)cc1,-4.4%,-1.2%,18.4µM*,16.4µM*,-1.3
Cc1cccc(C)c1NC(=O)CN(CC(=O)O)CC(=O)O,/,/,-5.9%,-2.7%,/
CCOC(=O)c1ccc(N2CCN(c3cc(Cl)ccc3C)CC2)c(NC(=O)Nc2cccc(OC)c2)c1,/,/,16.4µM*,9.2µM*,/
Cc1ccc(NC(=O)c2nc[nH]c2C(=O)NCCCCCNC(=O)OC(C)(C)C)cc1,-28.4%,?,?,16.4µM*,-61.7*
CCCS(=O)(=O)c1c(S(=O)(=O)CCC)c2cnccn2c1C(=O)c1ccc(CC)cc1,-7.2%,-7.9%,3.0%,?,-11.7
CCOC(=O)N1CCN(Cc2nc(N)nc(Nc3ccc(Oc4ccccc4)cc3)n2)CC1,?,16.4µM*,?,16.4µM*,-26.8
O=C(O)c1ccc(N=NN2CCCCCC2)cc1,10.6%,-0.6%,-11.3%,-18.6%,0.0
CCc1cccc(CC)c1NC(=O)CSc1nc2ccc(N3C(=O)C4C5C=CC(C5)C4C3=O)cc2s1 (stereo not given),?,-17.8%,20.6µM*,18.4µM*,-18.2
COc1ccc(C(=O)c2ccc(Cl)cc2)cc1,6.5%,?,-12.3%,?,0.0
CCC1CCCCN1CCCNC(=O)c1cn(CC)c2ccc(S(=O)(=O)N3CCc4ccccc4C3)cc2c1=O (stereo not given),-5.8%,-0.2%,?,?,-98.9*
CCS(=O)(=O)N1CCc2cc(C(=O)N3CCN(c4ccccc4)CC3)ccc21,/,/,16.4µM*,14.6µM*,/
CCCc1nc2cccnc2n1C1CCN(C(=O)CC2NC(=O)c3ccccc32)CC1 (stereo not given),/,/,0.4%,-13.3%,/
COC(=O)c1sc(-c2ccc(C(C)(C)C)cc2)cc1NC(=O)CSCC(=O)O,-17.4%,-15.4%,?,?,0.0
O=C(c1ccc(OCCN2CCCCC2)cc1)c1c(-c2ccc(O)cc2)sc2cc(O)ccc12,20.6µM*,20.6µM*,?,16.8µM*,11.3
CCCC/C=C/C(NC(=O)CCc1ccccc1)c1ccccc1 (stereo not given),-2.1%,-2.7%,?,?,-4.3
CCOC(=O)[C@]12CCCC=C1N(Cc1cccc3ccccc13)C(=O)[C@H](CC(=O)NCCCOC)C2,3.5%,2.8%,?,?,0.0
CC(C)(C)[C@H]1COC(=O)[C@@H](Cc2ccc(F)cc2)CC/C=C/C[C@@H](CC(=O)N[C@H](CO)Cc2ccccc2)C(=O)N1,-6.6%,-17.3%,8.2µM*,18.4µM*,-24.1
COc1cc(OC)c(Nc2nc3ccccc3nc2-n2nc(C)cc2C)cc1Cl,/,/,-9.7%,?,/
SMILES,HT1080 IDH1KD tx,HT1080NT lethal,DT40 TDP1 CPT,TDP1 cell noCPT,IL-1B inflam inh
Cc1ccc(COC(=O)c2nn(C)c(=O)c3ccccc23)cc1,?,-15.6%,?,13µM*,40.8
COc1ccc(C(=O)C2CCCN(Cc3cnc(N4CCOCC4)s3)C2)c(OC)c1 (stereo not given),-11.7%,-9.8%,-16.8%,16.4µM*,23.3
CCOCC(O)COc1ccc(NC(=O)CC[S+](C)C)cc1 (stereo not given),/,/,-2.2%,-1.7%,/
COc1ccc(-c2sc3ccccc3c2-c2ccc(OCCN(C)C)cc2)cc1,?,23.1µM*,?,23.1µM*,-26.9
O=C(c1cc2c(ccc3ccccc32)oc1=O)N1CCCC1,8.4%,8.4%,4.4%,-2.8%,-51.8*
CC(C)(C#N)NC(=O)C1CCCN1S(=O)(=O)c1ccc2ccccc2c1 (stereo not given),?,?,23.1µM*,?,23.2
CC(=O)Nc1ccc(S(=O)(=O)N2CCN(CC(=O)N3CCOCC3)CC2)cc1,13.1%,9.1%,-14.1%,-8.4%,-5.6
Cc1cccn2c(=O)c3cc(S(=O)(=O)c4ccccc4)c(=N)n(CC4CCCO4)c3nc12 (stereo not given),12.8%,15.6%,?,11.6µM*,6.6
CCN(CC)C(=O)Cn1c(=O)n(CC2CCC(C(=O)NC)CC2)c(=O)c2sccc21 (stereo not given),/,/,-14.4%,-14.2%,/
O=C(NCc1cccs1)C(=O)c1cn(CC(=O)N2CCOCC2)c2ccccc12,1.2%,-5.5%,-19.1%,-7.1%,0.0
Cc1cccc(N2CCN(C(=O)c3ccc(NC4=NC5CS(=O)(=O)CC5S4)cc3)CC2C)c1 (stereo not given),?,13.5%,?,-23.3%,2.6
C/C=C(\C)C(=O)NCCN1C2=NC[C@H](Cc3ccccc3)N2C[C@@H]1Cc1ccc(OC)cc1,0.0%,-6.9%,?,?,?
Cc1cccc(NC(c2ccccc2F)c2ccc3ccc(C)nc3c2O)n1 (stereo not given),/,/,?,23.1µM*,/
CCC(CCC(C)C1CCC2C3CC=C4CC(OC(C)=O)CC[C@@]4(C)C3CC[C@@]12C)C(C)C (stereo not given in full),/,/,-22.1%,-11.5%,/
CNS(=O)(=O)c1cn(CC(=O)N2CCN(c3cccc(Cl)c3)CC2)cc1S(=O)(=O)NC,/,/,?,25.9µM*,/
CC1(C(=O)NS(=O)(=O)C2CC2)CCCN(C(=O)/C=C/c2ccccc2)C1 (stereo not given),19.9%,13.1%,?,14.6µM*,23.2
Cc1cc(C)cc(S(=O)(=O)c2cn(C)c3cc(N4CCN(C)CC4)c(F)cc3c2=O)c1,-2.0%,11.1%,?,?,4.2
CCOC(=O)C1C(=O)NC(C(=O)OCC)(C(=O)OCC)C1CC (stereo not given),17.9%,21.3%,-1.4%,-4.3%,-9.1

# From PubChem BioAssay
